ChEMBL document CHEMBL3988442, “University of Dundee, Small-Polar-MMV Screening Library” (2021)

Experiments:
[1] = biological target: T1, Aspartate--tRNA(Asp/Asn) ligase (Mycobacterium tuberculosis (strain ATCC 25618 / H37Rv)) (UniProt P9WFW3); test: Assay for Asp RNA synthetase-1 from Mycobacterium tuberculosis; type: functional; parameters: scale not given: direction of the effect not stated beside the values; settings: 30 µM; further: in the data most compounds retested in dose-response had high values
T1 sequence (whole entry): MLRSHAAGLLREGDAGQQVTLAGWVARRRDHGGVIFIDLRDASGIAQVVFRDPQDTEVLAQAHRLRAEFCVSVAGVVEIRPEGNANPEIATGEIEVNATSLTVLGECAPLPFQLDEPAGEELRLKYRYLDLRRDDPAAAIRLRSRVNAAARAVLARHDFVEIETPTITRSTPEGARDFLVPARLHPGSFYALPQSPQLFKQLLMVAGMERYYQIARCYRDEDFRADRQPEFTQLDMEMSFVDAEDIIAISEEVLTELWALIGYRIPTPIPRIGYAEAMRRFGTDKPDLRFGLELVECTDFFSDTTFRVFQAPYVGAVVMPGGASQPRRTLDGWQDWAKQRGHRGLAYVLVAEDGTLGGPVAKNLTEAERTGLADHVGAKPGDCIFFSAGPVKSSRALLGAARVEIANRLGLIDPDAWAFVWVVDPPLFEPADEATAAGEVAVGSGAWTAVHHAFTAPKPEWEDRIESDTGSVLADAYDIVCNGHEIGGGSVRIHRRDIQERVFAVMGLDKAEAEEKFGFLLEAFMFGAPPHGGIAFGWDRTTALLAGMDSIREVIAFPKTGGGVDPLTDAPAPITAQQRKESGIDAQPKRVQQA

[2] = biological target: Shiga toxin 2 (Escherichia coli O157:H7) (UniProt P09385+P09386); test: E. coli 0.157:H7 Shiga Toxin SOP - stx2 screening assay; type: functional; parameters: scale not given: direction of the effect not stated beside the values; settings: 30 µM

Row | SMILES | Percent Effect [1] | Percent Effect [2]
1 | CCc1cc(NCCNc2cccnc2)n2nccc2n1 | 0.0112% | -5.46%
2 | CCOC(=O)N1CCN(C(=O)CCn2ccc3c(OC)cccc32)CC1 | 0.389% | -14.3%
3 | Cn1ncc(C(=O)N2CCCC(n3cccn3)C2)c1C1CC1 (centres undefined) | 3.87% | -7.05%
4 | Cc1ccc(CNC(=O)NCc2csc(C)n2)cn1 | -3.34% | -8.48%
5 | O=C1CC(c2ccco2)c2sc(C(=O)O)c(-c3ccccc3)c2N1 (centres undefined) | 7.4% | 19%
6 | Cc1cc(C2CCCN2CCCS(=O)(=O)c2ccccc2)no1 (centres undefined) | -1.06% | -12.2%
7 | CC(O)CN1CCC(CNCc2ccc(S(C)(=O)=O)cc2)CC1 (centres undefined) | 3.1% | -4.03%
8 | COc1ccc(OCCc2sc(C3(O)CCCNCC3)nc2C)cc1 (centres undefined) | -5.55% | -52%
9 | CCCN1CCC(NC(=O)c2ccc(F)cc2I)CC1 | -6.77% | 2.29%
10 | CN(C)S(=O)(=O)c1ccc(CN2CCCC2CO)o1 (centres undefined) | -0.169% | 24%
11 | Cc1ccc(C)c(OC2CCN(C(=O)c3ccc(O)nc3)CC2)c1 | -0.922% | 26.4%
12 | O=S(=O)(c1ccccc1)N1CCC2(CCCN2CC2CCCC2)C1 (centres undefined) | -2.77% | 9.27%
13 | Cc1ccoc1C(=O)NC1CCN(Cc2csc3c(F)cccc23)CC1 | -0.83% | -64.2%
14 | Cc1nc(CSCCC(=O)NCc2cccnc2N(C)C)cs1 | 1.66% | -9.97%
15 | COc1ccccc1OCC(=O)NS(=O)(=O)c1ccccc1Br | 5.46% | -14.2%
16 | Cc1ccc(C(C)NC(=O)Nc2ccccc2CN2CCOCC2)o1 (centres undefined) | -6.02% | 17.3%
17 | CCN1C(=O)CCCC12CCCN(C(=O)c1cnccn1)C2 (centres undefined) | 0.865% | -10.9%
18 | CN(C)C(=O)NC1COC2(CCN(Cc3nccn3C)CC2)C1 (centres undefined) | 2.7% | -6.31%
19 | Cc1ccc(CC(=O)N2CCCCC2c2nc(C)cs2)cn1 (centres undefined) | -2.2% | 1.25%
20 | COCC1c2nnn(CC3CC3)c2CCN1C(=O)Cc1cccs1 (centres undefined) | 4.11% | -2.97%
21 | CN(C)CCO[C@@H]1CC[C@H]2[C@H]1OCCN2C(=O)COc1ccccc1 | 1.51% | -12.1%
22 | O=C(NCCN1CCCCCC1=O)c1ccn(-c2ccc(F)cc2)n1 | 3.8% | 14.8%
23 | COCC(=O)N1CCC(c2nccn2CC2CC2)CC1 | -0.435% | -12.6%
24 | O=c1cc(Cn2cncn2)nc2n1CCCN(CC1CC1)C2 | -4.96% | -0.568%
25 | CC(C)(C)C(=O)Cn1nc(-c2ccccc2F)ccc1=O | -2.79% | -9.41%
26 | COc1cccc(C(=O)NCCCN2CCc3ccccc3C2)c1OC | -2.13% | -9.33%

Row | SMILES | Percent Effect [1] | Percent Effect [2]
27 | NC(=O)Nc1cccc(Oc2ccccn2)c1 | -2.58% | -11.9%
28 | Cc1nc(CN2CCCC(NCc3c(C)nc4sccn34)C2)no1 (centres undefined) | 2.46% | -20.2%
29 | CCn1nc(C)cc1C(=O)Nc1cc(F)ccc1OCC1CCCO1 (centres undefined) | -3.81% | 34.1%
30 | Cc1cn2nc(N3CCCC3Cn3nc(C)cc3C)sc2n1 (centres undefined) | -7.52% | -1.2%
31 | CCN(Cc1ccc2c(c1)OCO2)C(=O)NC(C)Cn1cccn1 (centres undefined) | -0.819% | -12.4%
32 | CCC(C)N(C)S(=O)(=O)c1ccc(CCNC(C)=O)s1 (centres undefined) | 0.0557% | -17%
33 | O=C(COc1ccc2c(c1)CCC2)NS(=O)(=O)c1cncc(Br)c1 | 4.7% | 4.36%
34 | Cc1noc(CCCC(=O)NC(C)c2cccnc2)n1 (centres undefined) | -0.922% | 31.2%
35 | Cc1nn(C)c(Cl)c1C1CCCN1C(=O)c1ccc2nncn2c1 (centres undefined) | -1.25% | 2.44%
36 | CC(C)c1n[nH]c(C(=O)Nc2ccnn2C(C)C)c1Br | -9.11% | -15.3%
37 | Cc1ccoc1C(=O)N1CCOCC2(CCN(c3ncccn3)C2)C1 (centres undefined) | 5.74% | 8%
38 | CN1CC(=O)N(c2cccc(F)c2)CC12CCN(S(C)(=O)=O)C2 (centres undefined) | -0.565% | 8.46%
39 | Cc1ccc(C(=O)N2C[C@@H]3COC[C@]3(COc3cccnc3)C2)cn1 | 2.55% | -13.2%
40 | CCOC(=O)N1CCN(C(=O)c2sc(-c3ccccc3F)nc2C)CC1 | 3.76% | -8.58%
41 | Cc1ccc(CN(Cc2ccccn2)C2CC(C)(C)NC(C)(C)C2)s1 | -5.4% | 15.6%
42 | CCCn1c(C)c(CC(=O)NC)c2c1CC(C)(C)CC2=O | -1.07% | -13.3%
43 | c1nc(CCC2CCCN2)cc(N2CCCOCC2)n1 (centres undefined) | -5.88% | -10.1%
44 | CNC(=O)CS(=O)(=O)Cc1coc(-c2ccc(F)cc2)n1 | -1.26% | -3.77%
45 | CC(Cn1cccn1)NC(=O)NCc1cccs1 (centres undefined) | -7.69% | -7.84%
46 | CCN(Cc1ccco1)C(=O)Nc1cc(C(F)(F)F)c[nH]c1=O | 3.71% | 34.2%
47 | Cc1n[nH]c(C)c1C1COCCN1C(=O)Cc1cccc(F)c1 (centres undefined) | 3.85% | -14.1%
48 | CN(CC(=O)N1CCN(c2ccccc2F)CC1)c1cnccn1 | 0.903% | 8.69%
49 | O=C1CCC2(CCCN(C(=O)c3cscn3)C2)CN1CCc1c[nH]cn1 (centres undefined) | 3.83% | -12.3%
50 | Cn1cc(CN2C[C@@H]3COC[C@]3(C(=O)NCc3ccccn3)C2)cn1 | 3.06% | -15%
51 | CC(O)CC(C)(C)CNC(=O)NCc1cccc(-n2ccnc2)c1 (centres undefined) | 1.43% | -7.32%
52 | CSc1ccc(Cl)c(C(=O)N2CCCC(CNS(C)(=O)=O)C2)c1 (centres undefined) | 2.82% | -37.8%

Row | SMILES | Percent Effect [1] | Percent Effect [2]
53 | Cc1occc1C(=O)N1CCC2(CCN(Cc3nccs3)C2)CC1 | 0.208% | -15.8%
54 | Cc1cnn(C2CN(Cc3nc(-c4ccco4)no3)C2)c1 | -7.28% | 10.9%
55 | OC(CN1CCC(c2ccn[nH]2)CC1)c1cccc(F)c1 (centres undefined) | -4.71% | -2.5%
56 | Cc1cnc(CN(Cc2ccccc2)CC(O)c2cccs2)cn1 (centres undefined) | -1.43% | -15.5%
57 | Cn1nc(CNC(=O)C2CCCC2)cc1C1CC1 | 0.0146% | -25.7%
58 | O=C(CSc1ccc2c(c1)OCCO2)NS(=O)(=O)C1CCCCC1 | 1.67% | -14%
59 | Nc1nc(CCC(=O)N2CCOC(CC3CCCCC3)C2)cs1 (centres undefined) | -4.71% | 19%
60 | Cc1nc[nH]c1CN1C[C@@H]2CC[C@H](C1)N(C(=O)CCNS(C)(=O)=O)C2 | -4.9% | -0.862%
61 | N#Cc1ccccc1CN1C[C@@H]2CC[C@H](C1)N(CC1CC1)C2=O | 2.11% | -9.72%
62 | COc1ccc(OC)c(NC(=O)NCC(O)c2ccc(F)c(F)c2)c1 (centres undefined) | 4.09% | -0.389%
63 | COCc1ccc(CN2CCC(O)(Cn3ccc4ncccc43)CC2)o1 | 0.485% | -34.6%
64 | Fc1ccc(-c2cnc(CN3CCCC3Cn3cccn3)o2)cc1 (centres undefined) | -1.83% | 8.21%
65 | CN(Cc1ccccc1)CC1(O)CCCN(CC(C)(C)C)C1=O (centres undefined) | -7.46% | 17.9%
66 | COc1cc(C(=O)N(Cc2ccco2)C2CC2)cc2c1OCCO2 | 1.56% | -6.37%
67 | COCC1c2c(cnn2CC2CC2)CCN1Cc1cccs1 (centres undefined) | -0.524% | 0.46%
68 | CCOc1ccccc1C(CC(=O)Nc1ccccc1F)NC(C)=O (centres undefined) | -4.12% | 31.5%
69 | O=C(c1cccn1Cc1cccs1)N1CCN(C2CC2)CC1 | -1.4% | -1.86%
70 | CC(=O)N1CCN(CCNS(=O)(=O)c2ccc(C)c(F)c2)CC1 | -1.95% | 5.72%
71 | Cc1cc(C(=O)N2CCCCC2C)ccc1NCCCO (centres undefined) | -5.49% | 11.1%
72 | CN(C)C(=O)CNC(=O)Nc1cccc(Cl)c1SC(F)F | 4.9% | -5.26%
73 | CNC(=O)CCCNCc1c(C(C)C)nn(C)c1N(C)C | 1.04% | 3.71%
74 | CCS(=O)(=O)NCCNC(=O)c1cc(Cl)c2c(c1)OCCCO2 | 5.01% | -2.3%
75 | CC(O)CN1CCC(CNCc2ccccc2Br)CC1 (centres undefined) | 1.21% | -20.4%
76 | Cn1ccnc1CN1CCCCC1Cn1cccn1 (centres undefined) | 2.66% | 11.2%
77 | O=C(NCCn1ccc(-c2ccncc2)n1)c1ccncc1 | 1.52% | -65.9%
78 | Cn1cc(N2CC3(CCN(Cc4cccs4)CC3)OCC2=O)cn1 | -0.729% | -20.1%

Row | SMILES | Percent Effect [1] | Percent Effect [2]
79 | O=C(c1ccc[nH]1)N1CCc2c(COCC3CC3)cncc2C1 | -0.626% | 1.55%
80 | CCC(=O)Nc1nnc(CCOc2cccc(OC)c2)s1 | -4.27% | 5.93%
81 | CC(CNC(=O)c1cccnc1Oc1cccnc1)N(C)C (centres undefined) | -3.18% | -12.1%
82 | CN1CCN(C2CCN(CCOc3ccc(F)cc3)CC2)C1=O | -2.61% | -5.38%
83 | Cc1cc(N2CCC(c3nnc(CN(C)C)n3C3CC3)CC2)ccn1 | 5.21% | -33.5%
84 | COc1cccc(CCNS(=O)(=O)c2ccc(NC(C)=O)cc2)c1 | -1.32% | -9.96%
85 | Cc1cc(C2CCCN(C(=O)c3c(C)nn4cccnc34)C2)n[nH]1 (centres undefined) | -6.19% | 7.06%
86 | COc1ncc(C2(O)CCN(Cc3ccccc3O)CC2)c(OC)n1 | -1.78% | -22.9%
87 | CC(C)c1nc(CN2CCN(C(C)c3nc(C4CC4)no3)CC2)no1 (centres undefined) | -2.84% | 5.21%
88 | CCc1cnc(CN(C(C)=O)C2CCN(CCc3cccs3)C2)o1 (centres undefined) | -1.49% | 21.4%
89 | CC(C)c1n[nH]c(C(=O)Nc2cc[nH]n2)c1Br | -4.43% | 13.3%
90 | CNC(=O)c1cnc(/C=C/c2cc(OC)cc(OC)c2)s1 | 5.76% | -89.3%
91 | COc1ccc(CN2C[C@@H](OCc3ccccn3)[C@H]3COC[C@H]32)cc1 | 3.47% | 12.7%
92 | CCOCc1cccc(S(=O)(=O)N2CCSCC2)c1 | -3.43% | -4.15%
93 | c1nc2c(c(C3CC3)n1)CCN(Cc1ccc3c(c1)OCO3)CC2 | -2.19% | -20.6%
94 | Cc1cc(C)n(CC2CCCN2C(=O)c2ccc3[nH]nnc3c2)n1 (centres undefined) | 3.71% | -26.6%
95 | O=C(Cn1cccnc1=O)NC(Cc1cccs1)c1ccccn1 (centres undefined) | -0.372% | -0.987%
96 | CC(NCc1ccncc1)c1cc(F)ccc1N1CCN(C)CC1 (centres undefined) | 0.183% | -4.73%
97 | Cc1noc(C)c1CN1CC2(CCN(C(=O)c3c[nH]cn3)C2)CC1=O (centres undefined) | 0.582% | -14.1%
98 | O=C(O)[C@@H]1CN(C(=O)c2cc(C3CC3)n[nH]2)C[C@H]1c1cccc(F)c1 | -3.42% | -8.72%
99 | CNc1cc(CCNC(=O)c2cccnc2)nc(-c2ccncc2)n1 | -1.03% | 2.08%
100 | CC(=O)NCCN1CCC(c2cccs2)CC1 | -5.78% | 1.86%
101 | Cn1ccnc1COc1ccc(CN2CCN(CCO)CC2)cc1 | -5.49% | -50.7%
102 | COCCN(Cc1ccc(F)cc1Cl)C(=O)c1cccc[n+]1[O-] | -4.34% | 0.846%
